For two compounds, inhibition results are on record in ChEMBL document CHEMBL1961873, “Compounds: GSK PKIS; Assays: Nanosyn kinase panel” (2012).

In assay [1] the target is T1, Inhibitor of nuclear factor kappa-B kinase subunit epsilon (Homo sapiens) (UniProt Q14164).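 Further: reported values are averaged percent inhibition figures against human IKKε.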
T1 sequence (whole entry): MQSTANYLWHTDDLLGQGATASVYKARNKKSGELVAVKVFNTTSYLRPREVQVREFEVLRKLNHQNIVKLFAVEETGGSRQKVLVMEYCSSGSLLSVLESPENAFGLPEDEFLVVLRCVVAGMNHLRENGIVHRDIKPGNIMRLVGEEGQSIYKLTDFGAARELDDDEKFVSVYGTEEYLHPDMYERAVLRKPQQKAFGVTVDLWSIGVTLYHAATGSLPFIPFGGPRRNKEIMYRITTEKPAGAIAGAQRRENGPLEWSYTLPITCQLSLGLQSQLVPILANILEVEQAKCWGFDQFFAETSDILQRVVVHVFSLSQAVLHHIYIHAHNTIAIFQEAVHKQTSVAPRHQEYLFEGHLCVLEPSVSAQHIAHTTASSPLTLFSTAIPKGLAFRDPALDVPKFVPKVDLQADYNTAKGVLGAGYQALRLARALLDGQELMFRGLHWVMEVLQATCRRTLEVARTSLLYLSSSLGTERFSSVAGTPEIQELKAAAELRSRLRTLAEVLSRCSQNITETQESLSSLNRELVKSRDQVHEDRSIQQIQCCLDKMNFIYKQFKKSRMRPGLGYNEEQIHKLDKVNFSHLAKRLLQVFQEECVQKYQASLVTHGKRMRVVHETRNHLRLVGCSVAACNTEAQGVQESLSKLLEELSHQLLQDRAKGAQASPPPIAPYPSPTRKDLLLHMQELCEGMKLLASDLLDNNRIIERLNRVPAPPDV
Conditions: at 1 µM.

The target of assay [2] is T2, Serine/threonine-protein kinase Nek1 (Homo sapiens) (UniProt Q96PY6).
T2 sequence (whole entry): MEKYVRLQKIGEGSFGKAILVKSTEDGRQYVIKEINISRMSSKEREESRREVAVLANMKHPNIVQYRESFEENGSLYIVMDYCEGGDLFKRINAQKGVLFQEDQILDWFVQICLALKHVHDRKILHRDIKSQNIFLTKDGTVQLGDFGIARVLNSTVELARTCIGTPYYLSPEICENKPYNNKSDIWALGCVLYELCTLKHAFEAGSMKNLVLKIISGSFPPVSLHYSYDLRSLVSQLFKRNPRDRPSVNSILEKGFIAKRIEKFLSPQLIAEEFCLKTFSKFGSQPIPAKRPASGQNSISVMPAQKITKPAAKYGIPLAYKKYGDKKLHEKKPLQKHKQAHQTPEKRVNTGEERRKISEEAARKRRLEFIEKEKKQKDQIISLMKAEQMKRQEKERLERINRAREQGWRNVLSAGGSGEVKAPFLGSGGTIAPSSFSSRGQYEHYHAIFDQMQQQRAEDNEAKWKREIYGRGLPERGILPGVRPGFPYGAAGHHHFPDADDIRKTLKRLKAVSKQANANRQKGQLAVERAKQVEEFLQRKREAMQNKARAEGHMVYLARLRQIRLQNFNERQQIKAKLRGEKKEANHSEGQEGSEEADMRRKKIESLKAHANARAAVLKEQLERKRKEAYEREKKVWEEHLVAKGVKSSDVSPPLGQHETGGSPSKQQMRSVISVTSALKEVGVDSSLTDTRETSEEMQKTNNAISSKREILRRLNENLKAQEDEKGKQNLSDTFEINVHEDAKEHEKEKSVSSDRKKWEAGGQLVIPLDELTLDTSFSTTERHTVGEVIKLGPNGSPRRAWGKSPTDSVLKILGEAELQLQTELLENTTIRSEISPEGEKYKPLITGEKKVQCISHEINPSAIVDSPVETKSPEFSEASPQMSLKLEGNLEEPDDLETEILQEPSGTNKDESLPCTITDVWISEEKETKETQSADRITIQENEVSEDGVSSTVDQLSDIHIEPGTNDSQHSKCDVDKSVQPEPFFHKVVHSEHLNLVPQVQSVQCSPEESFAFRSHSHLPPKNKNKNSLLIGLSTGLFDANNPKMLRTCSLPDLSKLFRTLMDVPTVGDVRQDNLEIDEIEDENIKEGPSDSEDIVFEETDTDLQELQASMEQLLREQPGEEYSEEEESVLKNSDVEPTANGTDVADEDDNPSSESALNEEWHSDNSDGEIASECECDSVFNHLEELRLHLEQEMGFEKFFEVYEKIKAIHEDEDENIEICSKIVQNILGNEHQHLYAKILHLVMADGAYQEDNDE
The note with it: at 0.1 µM.

Assay [3] deals with T2, Serine/threonine-protein kinase Nek1 (Homo sapiens). Conditions: at 1 µM.
Assay [4] deals with T3, Serine/threonine-protein kinase Nek2 (Homo sapiens) (UniProt P51955).
T3 sequence (whole entry): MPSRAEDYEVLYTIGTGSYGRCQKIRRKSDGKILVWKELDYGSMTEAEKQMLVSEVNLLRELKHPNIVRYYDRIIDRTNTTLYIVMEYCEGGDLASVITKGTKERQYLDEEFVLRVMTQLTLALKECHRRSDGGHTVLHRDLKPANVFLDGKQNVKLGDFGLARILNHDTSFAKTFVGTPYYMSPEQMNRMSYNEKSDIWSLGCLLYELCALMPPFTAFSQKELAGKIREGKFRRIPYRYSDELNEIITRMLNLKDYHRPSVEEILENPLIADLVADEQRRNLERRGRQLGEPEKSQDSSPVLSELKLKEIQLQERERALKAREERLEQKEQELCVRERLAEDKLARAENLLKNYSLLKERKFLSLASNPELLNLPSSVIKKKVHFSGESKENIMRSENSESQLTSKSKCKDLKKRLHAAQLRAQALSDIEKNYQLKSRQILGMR
The note with it: at 0.1 µM.

For assay [5], the target named is T3, Serine/threonine-protein kinase Nek2 (Homo sapiens). Conditions: at 1 µM.
For assay [6], the target named is Serine/threonine-protein kinase Nek6 (Homo sapiens) (UniProt Q9HC98). The note with it: at 0.1 µM.
Assay [7] has the same target. The note with it: at 1 µM.
Assay [8] has as its target Serine/threonine-protein kinase Nek7 (Homo sapiens) (UniProt Q8TDX7). The note with it: at 0.1 µM.
Assay [9] has the same target. Conditions: at 1 µM.
Assay [10] addresses T4, Serine/threonine-protein kinase Nek9 (Homo sapiens) (UniProt Q8TD19).
T4 sequence (whole entry): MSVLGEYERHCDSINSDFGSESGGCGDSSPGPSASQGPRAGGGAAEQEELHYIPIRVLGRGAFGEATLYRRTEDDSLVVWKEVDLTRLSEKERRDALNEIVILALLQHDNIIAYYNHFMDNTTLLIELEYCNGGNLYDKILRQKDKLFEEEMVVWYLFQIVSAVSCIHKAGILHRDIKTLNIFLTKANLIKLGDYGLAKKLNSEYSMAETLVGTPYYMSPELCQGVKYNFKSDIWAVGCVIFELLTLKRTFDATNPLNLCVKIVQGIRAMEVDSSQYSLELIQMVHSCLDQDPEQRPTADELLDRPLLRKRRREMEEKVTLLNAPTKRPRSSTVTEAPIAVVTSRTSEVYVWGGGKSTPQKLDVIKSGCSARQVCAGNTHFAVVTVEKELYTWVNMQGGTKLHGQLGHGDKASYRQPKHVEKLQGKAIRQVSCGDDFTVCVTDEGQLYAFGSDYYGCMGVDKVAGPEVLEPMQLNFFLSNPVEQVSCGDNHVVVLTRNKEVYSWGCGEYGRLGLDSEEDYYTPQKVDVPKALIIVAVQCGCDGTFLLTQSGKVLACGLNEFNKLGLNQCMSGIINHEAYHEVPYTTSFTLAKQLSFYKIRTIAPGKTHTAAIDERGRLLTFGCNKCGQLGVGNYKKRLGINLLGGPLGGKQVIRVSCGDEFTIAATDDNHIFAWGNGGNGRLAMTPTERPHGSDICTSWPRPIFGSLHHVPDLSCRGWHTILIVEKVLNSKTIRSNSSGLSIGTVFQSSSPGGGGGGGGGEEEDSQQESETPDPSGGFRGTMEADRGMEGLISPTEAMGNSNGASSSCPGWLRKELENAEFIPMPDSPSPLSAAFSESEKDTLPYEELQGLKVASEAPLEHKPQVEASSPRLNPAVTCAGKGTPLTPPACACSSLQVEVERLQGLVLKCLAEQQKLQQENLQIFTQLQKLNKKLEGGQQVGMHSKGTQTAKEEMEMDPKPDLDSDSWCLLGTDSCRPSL
The note with it: at 0.1 µM.

Assay [11] addresses T4, Serine/threonine-protein kinase Nek9 (Homo sapiens). The note with it: at 1 µM.
Assay [12] deals with Serine/threonine-protein kinase PLK1 (Homo sapiens) (UniProt P53350). Conditions: at 0.1 µM.
The target is the same in assay [13]. The note with it: at 1 µM.
The target in assay [14] is T5, Dual specificity protein kinase TTK (Homo sapiens) (UniProt P33981).
T5 sequence (whole entry): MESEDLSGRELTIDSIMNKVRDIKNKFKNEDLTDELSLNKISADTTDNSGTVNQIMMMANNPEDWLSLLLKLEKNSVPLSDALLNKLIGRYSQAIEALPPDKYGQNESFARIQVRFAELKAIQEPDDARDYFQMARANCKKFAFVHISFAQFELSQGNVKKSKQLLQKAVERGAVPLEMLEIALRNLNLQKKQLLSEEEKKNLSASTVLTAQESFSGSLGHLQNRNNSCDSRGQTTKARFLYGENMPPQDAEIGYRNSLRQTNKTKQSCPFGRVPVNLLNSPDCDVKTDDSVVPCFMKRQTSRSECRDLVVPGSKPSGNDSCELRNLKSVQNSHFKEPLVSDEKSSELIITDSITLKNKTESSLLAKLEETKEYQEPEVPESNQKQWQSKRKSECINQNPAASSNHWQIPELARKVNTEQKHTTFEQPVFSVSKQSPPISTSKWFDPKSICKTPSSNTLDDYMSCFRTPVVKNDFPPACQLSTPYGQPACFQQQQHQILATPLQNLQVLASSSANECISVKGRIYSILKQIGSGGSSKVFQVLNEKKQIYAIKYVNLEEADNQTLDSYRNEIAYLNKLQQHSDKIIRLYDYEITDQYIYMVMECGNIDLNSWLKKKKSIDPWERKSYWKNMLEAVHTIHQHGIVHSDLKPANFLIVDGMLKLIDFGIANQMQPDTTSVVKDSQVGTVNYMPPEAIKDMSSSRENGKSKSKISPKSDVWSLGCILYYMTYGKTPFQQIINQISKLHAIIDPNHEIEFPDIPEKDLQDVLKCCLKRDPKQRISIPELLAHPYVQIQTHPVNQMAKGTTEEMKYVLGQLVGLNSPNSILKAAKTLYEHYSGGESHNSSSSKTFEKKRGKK
The note with it: at 0.1 µM.

Assay [15] has as its system T6, Receptor-type tyrosine-protein kinase FLT3 (Homo sapiens), P36888 [D835Y].
T6 sequence (whole entry): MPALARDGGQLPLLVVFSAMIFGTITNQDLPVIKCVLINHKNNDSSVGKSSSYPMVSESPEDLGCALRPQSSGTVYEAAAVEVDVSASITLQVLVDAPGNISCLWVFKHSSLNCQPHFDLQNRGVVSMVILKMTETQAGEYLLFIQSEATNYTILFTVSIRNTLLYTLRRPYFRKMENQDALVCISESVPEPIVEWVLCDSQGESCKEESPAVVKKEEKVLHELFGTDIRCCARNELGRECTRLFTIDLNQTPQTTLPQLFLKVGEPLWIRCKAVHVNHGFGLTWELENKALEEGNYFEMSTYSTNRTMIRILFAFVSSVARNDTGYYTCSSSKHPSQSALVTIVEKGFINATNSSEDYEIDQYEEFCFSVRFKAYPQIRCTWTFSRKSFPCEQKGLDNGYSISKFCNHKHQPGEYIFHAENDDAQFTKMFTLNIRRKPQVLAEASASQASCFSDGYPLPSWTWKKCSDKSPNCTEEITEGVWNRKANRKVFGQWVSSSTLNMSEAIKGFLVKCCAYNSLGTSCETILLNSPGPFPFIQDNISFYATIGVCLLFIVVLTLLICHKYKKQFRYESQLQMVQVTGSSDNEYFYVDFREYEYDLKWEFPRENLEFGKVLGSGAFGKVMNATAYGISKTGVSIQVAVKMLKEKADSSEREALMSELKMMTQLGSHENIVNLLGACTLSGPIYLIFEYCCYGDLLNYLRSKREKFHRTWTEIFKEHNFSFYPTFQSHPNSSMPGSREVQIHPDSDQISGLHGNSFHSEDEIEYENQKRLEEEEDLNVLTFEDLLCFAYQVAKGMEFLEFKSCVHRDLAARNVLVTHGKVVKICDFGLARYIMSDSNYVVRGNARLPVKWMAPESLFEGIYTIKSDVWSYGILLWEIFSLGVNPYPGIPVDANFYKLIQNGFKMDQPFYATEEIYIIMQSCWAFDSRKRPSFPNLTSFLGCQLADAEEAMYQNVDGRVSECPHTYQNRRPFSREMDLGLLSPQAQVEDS
Conditions: at 1 µM.

Assay [16] addresses Vascular endothelial growth factor receptor 3 (Homo sapiens) (UniProt P35916). Conditions: at 0.1 µM.
Assay [17] shares this target. Conditions: at 1 µM.
Assay [18] deals with Macrophage colony-stimulating factor 1 receptor (Homo sapiens) (UniProt P07333). The note with it: at 0.1 µM.
Assay [19] shares this target. The note with it: at 1 µM.
Assay [20] deals with Tyrosine-protein kinase Fyn (Homo sapiens) (UniProt P06241). Conditions: at 0.1 µM.
Chain of Tyrosine-protein kinase Fyn (Homo sapiens) (P06241 2-537 limits assumed): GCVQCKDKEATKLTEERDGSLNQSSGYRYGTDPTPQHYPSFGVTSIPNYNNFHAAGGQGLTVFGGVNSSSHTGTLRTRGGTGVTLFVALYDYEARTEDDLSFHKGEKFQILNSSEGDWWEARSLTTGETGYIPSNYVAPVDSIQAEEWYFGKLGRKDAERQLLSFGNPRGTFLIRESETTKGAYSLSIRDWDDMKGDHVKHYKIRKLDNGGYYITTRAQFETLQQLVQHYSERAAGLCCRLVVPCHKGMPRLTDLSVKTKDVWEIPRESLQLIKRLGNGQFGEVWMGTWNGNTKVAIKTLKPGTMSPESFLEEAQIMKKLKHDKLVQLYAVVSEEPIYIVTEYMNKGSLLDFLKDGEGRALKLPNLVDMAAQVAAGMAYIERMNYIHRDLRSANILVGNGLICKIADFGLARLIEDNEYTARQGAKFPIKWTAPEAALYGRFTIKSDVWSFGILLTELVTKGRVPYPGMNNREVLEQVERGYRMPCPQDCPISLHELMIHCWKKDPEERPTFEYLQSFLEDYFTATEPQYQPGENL

Chain of Serine/threonine-protein kinase Nek6 (Homo sapiens) (Q9HC98 whole entry): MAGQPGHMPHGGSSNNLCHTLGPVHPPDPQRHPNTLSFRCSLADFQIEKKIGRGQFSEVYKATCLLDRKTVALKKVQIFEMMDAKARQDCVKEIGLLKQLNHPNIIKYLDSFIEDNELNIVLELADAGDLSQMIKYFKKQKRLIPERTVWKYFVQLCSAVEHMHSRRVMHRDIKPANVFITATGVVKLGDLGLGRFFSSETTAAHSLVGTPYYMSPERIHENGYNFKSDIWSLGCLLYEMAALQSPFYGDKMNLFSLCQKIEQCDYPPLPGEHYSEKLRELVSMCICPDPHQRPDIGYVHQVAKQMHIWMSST
Chain of Serine/threonine-protein kinase PLK1 (Homo sapiens) (P53350 whole entry): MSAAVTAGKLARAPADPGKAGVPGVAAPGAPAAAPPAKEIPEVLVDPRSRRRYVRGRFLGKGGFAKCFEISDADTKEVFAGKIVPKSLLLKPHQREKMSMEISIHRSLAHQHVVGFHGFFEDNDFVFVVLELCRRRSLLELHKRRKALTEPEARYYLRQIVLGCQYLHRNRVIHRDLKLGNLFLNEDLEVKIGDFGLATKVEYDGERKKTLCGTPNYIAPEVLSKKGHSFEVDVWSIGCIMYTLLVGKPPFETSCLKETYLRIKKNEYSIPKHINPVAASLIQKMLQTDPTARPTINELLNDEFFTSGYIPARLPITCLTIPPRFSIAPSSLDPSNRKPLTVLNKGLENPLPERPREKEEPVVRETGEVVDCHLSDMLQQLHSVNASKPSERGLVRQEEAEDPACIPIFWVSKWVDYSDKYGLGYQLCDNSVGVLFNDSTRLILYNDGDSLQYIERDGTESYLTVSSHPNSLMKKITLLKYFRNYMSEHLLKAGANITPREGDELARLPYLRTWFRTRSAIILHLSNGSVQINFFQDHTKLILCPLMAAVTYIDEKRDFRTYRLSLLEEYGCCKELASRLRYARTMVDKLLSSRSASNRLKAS
Chain of Macrophage colony-stimulating factor 1 receptor (Homo sapiens) (P07333 whole entry): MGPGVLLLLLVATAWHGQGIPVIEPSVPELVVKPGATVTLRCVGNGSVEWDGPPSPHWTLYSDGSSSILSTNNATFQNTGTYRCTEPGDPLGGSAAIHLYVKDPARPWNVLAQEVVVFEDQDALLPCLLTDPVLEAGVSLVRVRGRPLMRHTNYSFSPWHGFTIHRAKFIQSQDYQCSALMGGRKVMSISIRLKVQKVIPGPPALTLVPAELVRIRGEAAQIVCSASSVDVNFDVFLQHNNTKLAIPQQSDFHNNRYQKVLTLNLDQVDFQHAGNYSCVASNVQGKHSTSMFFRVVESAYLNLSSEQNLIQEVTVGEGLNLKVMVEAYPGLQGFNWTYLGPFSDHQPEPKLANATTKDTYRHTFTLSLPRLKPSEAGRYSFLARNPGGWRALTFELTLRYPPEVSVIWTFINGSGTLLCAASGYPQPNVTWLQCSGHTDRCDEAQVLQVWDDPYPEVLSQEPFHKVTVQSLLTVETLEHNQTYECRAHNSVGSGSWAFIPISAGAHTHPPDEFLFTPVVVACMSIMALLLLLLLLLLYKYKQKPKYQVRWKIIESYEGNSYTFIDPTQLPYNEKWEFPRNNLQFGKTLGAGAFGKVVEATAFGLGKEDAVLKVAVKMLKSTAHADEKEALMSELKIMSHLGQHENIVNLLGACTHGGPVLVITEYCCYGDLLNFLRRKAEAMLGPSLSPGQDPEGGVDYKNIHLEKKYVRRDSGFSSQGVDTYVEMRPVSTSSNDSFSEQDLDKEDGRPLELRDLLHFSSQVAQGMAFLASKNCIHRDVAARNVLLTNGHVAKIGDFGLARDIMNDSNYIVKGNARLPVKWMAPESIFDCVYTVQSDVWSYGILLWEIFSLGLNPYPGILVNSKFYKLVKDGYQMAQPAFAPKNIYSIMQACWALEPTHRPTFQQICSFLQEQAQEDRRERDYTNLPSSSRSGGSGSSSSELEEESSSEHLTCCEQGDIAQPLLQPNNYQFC
Chain of Vascular endothelial growth factor receptor 3 (Homo sapiens) (P35916 whole entry): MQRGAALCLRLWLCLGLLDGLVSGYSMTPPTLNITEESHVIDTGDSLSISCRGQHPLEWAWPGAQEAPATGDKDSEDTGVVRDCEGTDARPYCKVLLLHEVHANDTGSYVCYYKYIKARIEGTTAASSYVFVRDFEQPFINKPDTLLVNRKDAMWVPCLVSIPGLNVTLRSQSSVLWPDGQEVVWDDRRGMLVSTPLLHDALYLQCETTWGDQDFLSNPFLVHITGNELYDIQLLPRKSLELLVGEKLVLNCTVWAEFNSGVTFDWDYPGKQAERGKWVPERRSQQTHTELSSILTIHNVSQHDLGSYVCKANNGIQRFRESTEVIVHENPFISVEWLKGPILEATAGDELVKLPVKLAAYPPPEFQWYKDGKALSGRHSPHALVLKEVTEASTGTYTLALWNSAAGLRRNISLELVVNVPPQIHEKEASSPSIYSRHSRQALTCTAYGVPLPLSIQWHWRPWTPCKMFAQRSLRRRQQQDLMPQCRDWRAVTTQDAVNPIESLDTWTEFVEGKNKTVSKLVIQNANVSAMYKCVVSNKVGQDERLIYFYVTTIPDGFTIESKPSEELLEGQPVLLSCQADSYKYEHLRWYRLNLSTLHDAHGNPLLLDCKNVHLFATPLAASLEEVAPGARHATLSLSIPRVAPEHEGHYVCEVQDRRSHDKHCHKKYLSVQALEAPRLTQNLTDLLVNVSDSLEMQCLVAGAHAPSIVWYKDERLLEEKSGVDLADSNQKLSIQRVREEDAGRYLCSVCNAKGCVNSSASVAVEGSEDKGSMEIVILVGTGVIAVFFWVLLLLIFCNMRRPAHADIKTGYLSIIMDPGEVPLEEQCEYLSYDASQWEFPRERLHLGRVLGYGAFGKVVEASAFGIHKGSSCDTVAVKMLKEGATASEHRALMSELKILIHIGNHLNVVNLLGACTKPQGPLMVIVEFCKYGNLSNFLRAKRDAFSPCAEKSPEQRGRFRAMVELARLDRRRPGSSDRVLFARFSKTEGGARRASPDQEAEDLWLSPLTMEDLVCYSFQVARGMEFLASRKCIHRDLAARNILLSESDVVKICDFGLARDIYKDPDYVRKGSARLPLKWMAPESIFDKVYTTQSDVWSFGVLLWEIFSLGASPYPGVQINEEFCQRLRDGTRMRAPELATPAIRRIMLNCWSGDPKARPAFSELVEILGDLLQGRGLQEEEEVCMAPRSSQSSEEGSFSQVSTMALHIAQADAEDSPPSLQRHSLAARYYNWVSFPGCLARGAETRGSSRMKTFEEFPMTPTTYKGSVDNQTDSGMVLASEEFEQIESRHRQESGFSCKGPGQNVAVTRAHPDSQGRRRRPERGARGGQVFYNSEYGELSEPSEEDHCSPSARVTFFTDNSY
Chain of Serine/threonine-protein kinase Nek7 (Homo sapiens) (Q8TDX7 whole entry, looked up): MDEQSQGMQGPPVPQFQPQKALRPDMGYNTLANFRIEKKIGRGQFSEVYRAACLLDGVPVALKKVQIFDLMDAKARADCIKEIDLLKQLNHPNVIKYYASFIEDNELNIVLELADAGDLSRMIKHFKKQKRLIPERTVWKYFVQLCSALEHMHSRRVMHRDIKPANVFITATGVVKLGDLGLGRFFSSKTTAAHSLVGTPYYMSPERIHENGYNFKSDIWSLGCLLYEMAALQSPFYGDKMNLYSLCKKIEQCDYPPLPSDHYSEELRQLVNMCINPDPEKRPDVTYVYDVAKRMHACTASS

For orientation: inhibition means the relative decrease from the control value, in per cent. Regarding `C[C@@H](Oc1cc(-n2cnc3ccc(OCC4CCN(C)CC4)cc32)sc1C(N)=O)c1ccccc1C(F)(F)F`, the inhibition was -1.35% in [1]; 18.4% in assay [2]; 60.5% in assay [3]; 23.6% in assay [4]; 69.2% in assay [5]; -1.61% in [6]. The inhibition in assay [7] is 0.33%; in [8], -2.74%; in assay [9] it was -0.71%; in assay [10], 88.3%; in assay [11], 102%; in assay [12], 91.6%. Also, the inhibition in assay [13] was 94.3%; in [14] it was 1.25%; in assay [15], 20.9%; in [16] it was 1.45%; in [17], 18.6%; in [18] it was -4.84%. Also, the inhibition stood at 8.46% in assay [19] and 2.33% in [20].

On to `Cc1nc(-c2ccccc2)n2nc(NCCCN3CCOCC3)ncc12`, for which the inhibition was 6.26% in assay [1]; 1.82% in [2]; 1.68% in [3]; 3.14% in assay [4]; 1.97% in assay [5]; -0.18% in assay [6]. The inhibition in [7] came to 3.25%; in assay [8] it was 1.2%; in assay [9], 2.34%; in [10], 7.69%; in [11], 8.77%; in assay [12], 3.18%. For the same compound, the inhibition came out at 3.22% in [13]; 6.18% in assay [14]; 1.89% in [15]; 2.75% in assay [16]; 2.24% in assay [17]; 1.73% in assay [18]. For the same compound, the inhibition in assay [19] worked out at 10.9%; in assay [20], 1.73%.
